Test results as given in PubChem BioAssay AID1159580 (chemical genetic matrix, 2015).
“And” between values parts separate entries of the source, which are not always exact repeats. Identical values can stand only once. The whole screen tested about 5,500 compounds, of which about 2,000 (36%) were called active. Inconclusive results (about 18%) are left out. Rule as the data show it: active = normalized growth mostly below about 0.91 (no sharp cut-off); inconclusive = no clear call, values can overlap the other calls; inactive = mostly above about 0.92. The list shows a part of the results.

Assay: chemical genetic growth profiling, strain panel (AID 1159580);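 also: tested at 20 µM; growth read once vehicle control cultures reached saturation at 30 °C; 1 = growth at the plate median or of vehicle wells; lower values mean less growth of the strain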
Conditions: S. cerevisiae deletion strains, growth OD

Measured: normalized growth

C[N+]1(C)CCCC(OC(=O)C(O)(c2ccccc2)c2ccccc2)C1 (configuration not stated)
inactive: locus YBR021W, strain FUR4, hits give low values 1.01 | locus YBR229C, strain ROT2, hits give low values 1.01 | locus YCL029C, strain bik1, hits give low values 0.988 | locus YDL035C, strain GPR1, hits give low values 1.02 | locus YDL074C, strain BRE1, hits give low values 1.01 | locus YDL101C, strain DUN1, hits give low values 0.999 | locus YDL185W, strain tfp1, hits give low values 0.961 | locus YDL192W, strain arf1, hits give low values 0.983 | locus YDR101C, strain arx1, hits give low values 1 | locus YDR150W, strain NUM1, hits give low values 1 | locus YDR162C, strain NBP2, hits give low values 1.01 | locus YDR318W, strain mcm21, hits give low values 0.976 | locus YDR388W, hits give low values 0.997 | locus YDR502C, strain sam2, hits give low values 0.989 | locus YEL061C, strain CIN8, hits give low values 0.999 | locus YER110C, hits give low values 0.968 | locus YER155C, strain BEM2, hits give low values 1 | locus YER167W, strain BCK2, hits give low values 0.995 | locus YGL078C, strain dbp3, hits give low values 0.976 | locus YGL086W, strain mad1, hits give low values 1.02 | locus YGL248W, strain PDE1, hits give low values 1 | locus YGR078C, strain PAC10, hits give low values 1 | locus YGR135W, strain pre9, hits give low values 0.937 | locus YGR252W, strain gcn5, hits give low values 0.936 | locus YHR030C, strain SLT2, hits give low values 1 and 1.03 | locus YHR079C, strain IRE1 (second series), hits give low values 0.982 | locus YHR079C, strain IRE1, hits give low values 1.02 | locus YHR094C, strain hxt1, hits give low values 0.996 | locus YHR129C, strain ARP1, hits give low values 1 | locus YHR200W, strain rpn10, hits give low values 0.975 | locus YIL066C, strain RNR3, hits give low values 1.01 | locus YIL073C, strain SPO22, hits give low values 0.937 | locus YIL125W, strain kgd1, hits give low values 0.997 | locus YIR030C, strain dcg1, hits give low values 0.978 | locus YJL095W, strain BCK1, hits give low values 0.969 and 1.02 | locus YJL134W, strain LCB3, hits give low values 1 | locus YJL168C, strain set2, hits give low values 0.998 | locus YJL187C, strain SWE1 (second series), hits give low values 1.01 | locus YJR043C, strain POL32, hits give low values 1.03 | locus YJR066W, strain TOR1, hits give low values 0.986 | locus YKL009W, strain mrt4, hits give low values 1 | locus YKL068W, hits give low values 0.991 | locus YKL085W, strain MDH1 (second series), hits give low values 0.97 | locus YKL085W, strain MDH1, hits give low values 0.97 | locus YKR001C, strain vps1, hits give low values 0.99 | locus YLR039C, strain RIC1, hits give low values 0.94 | locus YLR058C, strain SHM2, hits give low values 0.998 | locus YLR102C, strain apc9, hits give low values 0.982 | locus YLR113W, strain HOG1, hits give low values 1.02 | locus YLR262C, strain YPT6, hits give low values 0.979 | locus YLR268W, strain sec22, hits give low values 0.996 | locus YLR330W, strain CHS5, hits give low values 0.994 | locus YLR342W, strain FKS1 (second series), hits give low values 1.01 | locus YLR371W, strain rom2, hits give low values 0.985 | locus YLR418C, strain cdc73, hits give low values 0.969 | locus YML016C, strain PPZ1, hits give low values 1 | locus YML032C, strain rad52, hits give low values 0.996 | locus YML124C, strain tub3, hits give low values 0.991 | locus YMR078C, strain ctf18, hits give low values 0.97 | locus YMR223W, strain ubp8, hits give low values 0.951 | locus YMR307W, strain GAS1, hits give low values 1.03 | locus YNL067W, strain RPL9B, hits give low values 0.997 | locus YNL153C, strain GIM3, hits give low values 1 | locus YNL183C, strain NPR1, hits give low values 0.983 | locus YNL233W, strain BNI4, hits give low values 0.997 | locus YNL250W, strain rad50, hits give low values 0.962 | locus YNL271C, strain bni1, hits give low values 0.981 | locus YNL298W, strain CLA4, hits give low values 0.968 | locus YNL307C, strain MCK1, hits give low values 0.981 | locus YNL322C, strain KRE1, hits give low values 0.99 | locus YNR052C, strain pop2, hits give low values 0.975 | locus YOL006C, strain TOP1, hits give low values 0.969 | locus YOL012C, strain htz1 0.94 | locus YOL147C, strain pex11, hits give low values 0.993 | locus YOR061W, strain CKA2, hits give low values 0.999 | locus YOR069W, strain VPS5, hits give low values 1 | locus YOR136W, strain idh2, hits give low values 0.996 | locus YOR144C, strain elg1, hits give low values 0.993 | locus YOR184W, strain ser1, hits give low values 0.981 | locus YOR231W, strain MKK1, hits give low values 1.02 | locus YOR316C, strain cot1, hits give low values 0.983 | locus YPL256C, strain CLN2, hits give low values 1.03 | locus YPR119W, strain clb2, hits give low values 0.979 | locus YPR141C, strain kar3, hits give low values 0.983 | locus YPR163C, strain tif3, hits give low values 0.984 | locus YPR167C, strain met16, hits give low values 0.987 | strain wtn01, hits give low values 0.975
